# Where “and” joins values, the source holds several entries; their conditions need not be identical. Identical values can stand only once. Inconclusive results are not listed. Where a call stands in place of a potency, no number is given. Some compounds were tested as several samples or in several runs, with calls that do not always agree. Calls of active or inactive are those of the source. Unless noted, the call rests on the fitted dose curve; in most records, active means well fitted curve in the direction sought with a large enough effect in the repeat runs; inconclusive means weak or mixed curves; inactive means no such curve, though single readings can be large; an effect the other way counts as inactive or inconclusive.
# Legend:
# [1] = qHTS assay to identify small molecule antagonists of the glucocorticoid receptor (GR) signaling pathway - cell viability counter screen (AID 720693); further: nearly all actives have a fitted effect of over 55% in size
# [2] = qHTS assay for identifying genotoxic compounds that show differential cytotoxicity against isogenic chicken DT40 cell lines with known DNA damage response pathways - Rev3 mutant cell line (AID 743014); further: nearly all actives have a fitted effect of over 55% in size; further: potency means the concentration at half of the fitted maximal effect
# [3] = qHTS assay for identifying genotoxic compounds that show differential cytotoxicity against isogenic chicken DT40 cell lines with known DNA damage response pathways - Rad54/Ku70 mutant cell line (AID 743015); further: nearly all actives have a fitted effect of over 60% in size; further: potency means the concentration at half of the fitted maximal effect
# [4] = qHTS assay to identify small molecule antagonists of the androgen receptor (AR) signaling pathway - cell viability counter screen (AID 743033; further: nearly all actives have a fitted effect of over 45% in size; further: potency means the concentration at half of the fitted maximal effect)
# [5] = biological target: Androgen receptor (Homo sapiens) (UniProt P10275); assay: qHTS assay to identify small molecule agonists of the androgen receptor (AR) signaling pathway (AID 743036; active means well fitted activation curve with a large enough effect in the signal ratio in the repeat runs, with a control signal flat, not every such curve was filed as active; the % refers to the signal ratio)
# Summary of the method: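 Beta-lactamase under UAS control, stably integrated in HEK293 GripTite cells, reports receptor activation. After 16 h compound treatment, cells received FRET substrate for 2 h at room temperature before fluorescence reading.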
# [6] = biological target: Androgen receptor (Homo sapiens) (UniProt P10275); assay: qHTS assay to identify small molecule agonists of the androgen receptor (AR) signaling pathway using the MDA cell line (AID 743040; further: potency means the concentration at half of the fitted maximal effect; on all read-outs here: nearly all actives have a fitted effect of over 20% in size); details: MDA-kb2 AR-luc cells, MMTV luciferase, 16 h; for activity change: stronger effect = higher value
# Summary of the method: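 Cell-based luciferase reporter: MDA-kb2, MMTV promoter (AR + GR response elements). 16 h compound exposure at 37C; ONE-Glo, 30 min RT, luminescence.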
# [7] = qHTS assay to identify small molecule antagonists of the thyroid receptor (TR) signaling pathway - cell viability counter screen (AID 743064); further: nearly all actives have a fitted effect of over 50% in size; further: potency means the concentration at half of the fitted maximal effect
# Summary of the method: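 Compounds were tested on GH3.TRE-Luc cells in the presence of T3 at 1 nM final. Following 23.5 h at 37 °C, cell viability was quantified by CellTiter-Fluor.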
# [8] = biological target: Androgen receptor (Homo sapiens) (UniProt P10275); assay: qHTS assay to identify small molecule antagonists of the androgen receptor (AR) signaling pathway using the MDA cell line (AID 743042; further: nearly all actives have a fitted effect of over 55% in size; further: potency means the concentration at half of the fitted maximal effect)
# Summary of the method: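 MDA-kb2 cells (human breast carcinoma, stably carrying an MMTV-luciferase reporter responsive to AR and GR) were plated at 3,000 cells/well and preincubated 5 hr at 37C, then given compound plus R1881 agonist for 16 h. ONE-Glo luminescence was read.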
# [9] = qHTS assay for identifying genotoxic compounds that show differential cytotoxicity against isogenic chicken DT40 cell lines with known DNA damage response pathways - wild type cell line (AID 743012); further: nearly all actives have a fitted effect of over 60% in size; further: potency means the concentration at half of the fitted maximal effect
# Summary of the method: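 Viability by ATP luminescence (CellTiter-Glo, 30 min RT) after 40 h compound treatment at 37 C/5% CO2, using 300 parental DNA repair-proficient DT40 cells per well.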
# [10] = qHTS assay to identify small molecule antagonists of the androgen receptor (AR) signaling pathway using the MDA cell line - cell viability counter screen (AID 743041; further: nearly all actives have a fitted effect of over 45% in size; further: potency means the concentration at half of the fitted maximal effect)
# Summary of the method: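 In this qHTS counter assay, fluorescence intensity after CellTiter-Fluor addition indicated viability of MDA-kb2 AR-luc cells given compounds and R1881 for 16 h at 37C.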
# Androgen receptor (Homo sapiens), sequence (P10275 whole entry, looked up): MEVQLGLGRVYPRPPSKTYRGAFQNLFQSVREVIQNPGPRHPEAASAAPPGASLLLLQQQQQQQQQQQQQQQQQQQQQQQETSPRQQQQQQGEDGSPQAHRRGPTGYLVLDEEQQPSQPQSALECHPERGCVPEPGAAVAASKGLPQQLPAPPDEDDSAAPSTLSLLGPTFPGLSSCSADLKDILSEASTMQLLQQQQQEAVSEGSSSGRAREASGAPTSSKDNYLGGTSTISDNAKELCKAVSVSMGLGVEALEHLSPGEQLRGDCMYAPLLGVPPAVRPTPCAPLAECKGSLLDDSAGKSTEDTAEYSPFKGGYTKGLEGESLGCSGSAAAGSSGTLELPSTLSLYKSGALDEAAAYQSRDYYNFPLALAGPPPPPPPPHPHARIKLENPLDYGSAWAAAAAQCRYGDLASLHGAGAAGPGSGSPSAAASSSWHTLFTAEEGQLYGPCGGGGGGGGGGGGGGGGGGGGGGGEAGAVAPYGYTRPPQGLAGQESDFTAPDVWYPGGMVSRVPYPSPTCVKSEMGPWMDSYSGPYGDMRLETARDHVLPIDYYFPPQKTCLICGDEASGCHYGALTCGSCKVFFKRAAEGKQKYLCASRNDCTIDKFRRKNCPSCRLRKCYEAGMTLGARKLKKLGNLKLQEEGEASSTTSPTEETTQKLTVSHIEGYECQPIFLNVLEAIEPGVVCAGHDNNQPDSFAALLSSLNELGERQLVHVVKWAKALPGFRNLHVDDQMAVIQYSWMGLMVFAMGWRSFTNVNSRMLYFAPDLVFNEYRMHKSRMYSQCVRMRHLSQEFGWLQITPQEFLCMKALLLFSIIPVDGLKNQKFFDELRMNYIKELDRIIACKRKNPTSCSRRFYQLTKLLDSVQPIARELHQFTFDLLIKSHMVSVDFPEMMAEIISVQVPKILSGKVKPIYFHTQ
smiles,measurement,setting,value
COP(=S)(OC)SCn1nnc2ccccc2c1=O,Potency,[1],inactive
same,Potency,[2],60 µM (active) and 61.1 µM (active)
same,Potency,[3],60 µM (active) and 61.1 µM (active)
same,Potency,[4],inactive
same,Potency,[5],inactive
same,activity change,[6]; at 70.3 µM (top of the series),-2.47% (inactive) and -4.42% (inactive)
same,Potency,[7],inactive
OC(c1ccc(Cl)cc1)(c1cncnc1)c1ccccc1Cl (stereo not given),Potency,[2],35 µM (active) and 6.86 µM (active)
same,Potency,[3],49.4 µM (active) and 6.11 µM (active)
same,Potency,[7],inactive
Clc1cccc(C(Cl)(Cl)Cl)n1,Potency,[2],inactive
same,Potency,[3],inactive
same,Potency,[4],inactive
same,Potency,[5],inactive
same,activity change,[6]; at 70.3 µM (top of the series),0.42% (inactive) and 1.19% (inactive)
same,Potency,[8],inactive
same,Potency,[7],inactive
O=P(OCCCl)(OCCCl)OCCCl,Potency,[9],inactive
same,Potency,[2],inactive
same,Potency,[3],inactive
same,Potency,[4],inactive
same,Potency,[10],inactive
same,Potency,[7],inactive
COc1ccc(O)c(C(C)(C)C)c1,Potency,[9],inactive
same,Potency,[2],inactive
same,Potency,[3],inactive
same,Potency,[4],inactive
same,Potency,[10],inactive
same,Potency,[7],inactive
CCOP(=O)(OCC)OCC,Potency,[2],inactive
same,Potency,[3],inactive
same,Potency,[4],inactive
same,Potency,[7],inactive
COP(=S)(OC)Oc1ccc(Sc2ccc(OP(=S)(OC)OC)cc2)cc1,Potency,[9],29.8 µM (active) and 68.6 µM (active)
same,Potency,[5],inactive
same,activity change,[6]; at 70.3 µM (top of the series),-9.3% (inactive) and -9.83% (inactive)
same,Potency,[10],inactive
same,Potency,[8],61.1 µM (active)
same,Potency,[7],inactive
CC(C)(O)C#N,Potency,[2],inactive
same,Potency,[3],inactive
same,Potency,[4],inactive
same,Potency,[10],inactive
same,Potency,[7],inactive
CCC(=O)Nc1ccc(Cl)c(Cl)c1,Potency,[2],inactive
same,Potency,[3],inactive
same,Potency,[4],inactive
same,Potency,[5],inactive
same,activity change,[6]; at 70.3 µM (top of the series),-3.69% (inactive)
same,activity change,[6]; at 95 µM (top of the series),-4.49% (inactive)
same,Potency,[10],inactive
same,Potency,[8],48.6 µM (active)
same,Potency,[7],inactive
CNC(=O)CSP(=S)(OC)OC,Potency,[2],inactive
same,Potency,[3],inactive
same,Potency,[4],inactive
same,Potency,[7],inactive
COc1ccc(CO)cc1,Potency,[9],inactive
same,Potency,[2],inactive
same,Potency,[3],inactive
same,Potency,[4],inactive
same,Potency,[7],inactive
C=C(C)C#N,Potency,[9],inactive
same,Potency,[2],inactive
same,Potency,[3],inactive
same,Potency,[4],inactive
same,Potency,[7],inactive
Oc1ccc(Cl)cc1Cc1ccccc1,Potency,[2],26.6 µM (active) and 54.5 µM (active) and 21.3 µM (active)
same,Potency,[3],29.8 µM (active) and 48.6 µM (active) and 16.5 µM (active)
same,Potency,[4],inactive and 38.9 µM (active) and 39.4 µM (active)
same,activity change,[6]; at 70.3 µM (top of the series),-0.884% (inactive) and -9.7% (inactive)
same,activity change,[6]; at 95 µM (top of the series),-7.19% (inactive)
same,Potency,[8],inactive and 54.5 µM (active)
same,Potency,[7],48.6 µM (active) and 36.7 µM (active)
C[C@]12CC[C@H]3[C@@H](CCC4=CC(=O)CC[C@@H]43)[C@@H]1CC[C@@H]2O,Potency,[9],26.6 µM (active)
same,Potency,[2],inactive
same,Potency,[4],inactive
same,Potency,[10],inactive
same,Potency,[7],inactive
CC(C)(O)C(=O)Nc1ccc([N+](=O)[O-])c(C(F)(F)F)c1,Potency,[2],49.5 µM (active) and 6.31 µM (active)
same,Potency,[3],19.7 µM (active) and 5.01 µM (active)
same,Potency,[7],inactive
O=C1Nc2ccc(Cl)cc2C(c2ccccc2)=NC1O (stereo not given),Potency,[4],inactive
same,Potency,[10],inactive
same,Potency,[7],inactive
CN(C)c1ccccc1,Potency,[9],inactive
same,Potency,[2],inactive
same,Potency,[3],inactive
same,Potency,[4],inactive
same,Potency,[10],inactive
same,Potency,[7],inactive
O=S(=O)(O)C(F)(F)C(F)(F)C(F)(F)C(F)(F)C(F)(F)C(F)(F)C(F)(F)C(F)(F)F,Potency,[2],61.1 µM (active) and 48.6 µM (active)
same,Potency,[4],inactive
same,Potency,[10],inactive
same,Potency,[7],47.2 µM (active)
Cc1cc(Cl)ccc1N=CN(C)C,Potency,[9],inactive
same,Potency,[2],inactive
same,Potency,[3],inactive
same,Potency,[4],inactive
same,Potency,[10],inactive
same,Potency,[7],inactive
CCC/C=N/O,Potency,[2],inactive
same,Potency,[3],inactive
same,Potency,[4],inactive
same,Potency,[7],inactive
COP(=S)(OC)Oc1ccc(S(=O)(=O)N(C)C)cc1,Potency,[2],inactive and 24.3 µM (active)
same,Potency,[3],inactive and 34.4 µM (active)
same,Potency,[4],inactive
same,Potency,[5],inactive
same,activity change,[6]; at 70.3 µM (top of the series),-0.992% (inactive) and -9.46% (inactive)
same,Potency,[8],inactive and 61.1 µM (active)
same,Potency,[7],inactive
Cl,Potency,[9],inactive and 54.5 µM (active)
same,Potency,[2],inactive and 48.6 µM (active)
same,Potency,[3],inactive
same,Potency,[4],inactive
same,Potency,[10],inactive
same,Potency,[7],inactive
Nc1ccc([N+](=O)[O-])cc1N,Potency,[9],27.3 µM (active)
same,Potency,[2],43.2 µM (active) and inactive
same,Potency,[3],13.7 µM (active) and 19.3 µM (active)
same,Potency,[4],inactive
same,Potency,[7],24.3 µM (active) and 43.3 µM (active)
CCN(CC)C(=O)C(C)Oc1cccc2ccccc12 (stereo not given),Potency,[9],10.9 µM (active)
same,Potency,[2],54.9 µM (active) and 17.2 µM (active)
same,Potency,[3],17.2 µM (active)
same,Potency,[7],inactive
ClCc1ccccn1,Potency,[2],inactive
same,Potency,[3],inactive
same,Potency,[4],inactive
same,Potency,[10],inactive
same,Potency,[7],inactive
CCCCCCCCCC(CC)c1ccc(S(=O)(=O)O)cc1 (stereo not given),Potency,[9],inactive and 18.8 µM (active)
same,Potency,[3],inactive and 30.6 µM (active) and 47.2 µM (active)
same,Potency,[4],inactive
same,Potency,[10],inactive
N#CCCCCC#N,Potency,[2],inactive
same,Potency,[3],inactive
same,Potency,[4],inactive
same,Potency,[10],inactive
CCCCCCCCCc1ccc(O)cc1,Potency,[3],30.9 µM (active)
same,Potency,[10],inactive
same,Potency,[7],39 µM (active)
CC(C)(c1ccccc1)c1ccc(O)cc1,Potency,[9],21.7 µM (active)
same,Potency,[2],60.6 µM (active) and 17.2 µM (active)
same,Potency,[3],13.7 µM (active)
same,Potency,[4],38.6 µM (active) and 49 µM (active)
same,Potency,[10],inactive
same,Potency,[7],48.2 µM (active) and 61.1 µM (active)
S=c1[nH]c2ccccc2[nH]1,Potency,[2],inactive
same,Potency,[3],inactive
same,Potency,[4],inactive
same,Potency,[5],inactive
same,Potency,[6],3.86 µM (active)
same,activity change,[6]; at 70.3 µM (top of the series),-1.99% (inactive)
same,Potency,[10],inactive
same,Potency,[8],inactive
same,Potency,[7],inactive
Oc1ccc(Cl)cc1Cl,Potency,[2],inactive
same,Potency,[3],inactive
same,Potency,[4],inactive
same,Potency,[10],inactive
same,Potency,[7],inactive
CC1(C)C(C(=O)OC(C#N)c2cccc(Oc3ccccc3)c2)C1(C)C (stereo not given),Potency,[9],inactive and 48.5 µM (active)
same,Potency,[2],inactive
same,Potency,[3],inactive and 54.4 µM (active)
same,Potency,[4],inactive
same,Potency,[10],inactive
same,Potency,[7],inactive
Cc1ccc(N=CN(C)C=Nc2ccc(C)cc2C)c(C)c1,Potency,[2],inactive and 38.5 µM (active)
same,Potency,[3],inactive and 30.6 µM (active)
same,Potency,[4],inactive
same,Potency,[10],inactive
same,Potency,[7],inactive and 48.5 µM (active)
Cc1cccc(N=Nc2ccc(N(C)C)cc2)c1,Potency,[2],inactive and 27.3 µM (active)
same,Potency,[3],inactive and 27.3 µM (active)
same,Potency,[4],inactive
same,Potency,[7],inactive
O=C(O)CF,Potency,[9],inactive
same,Potency,[2],inactive
same,Potency,[3],inactive
same,Potency,[4],inactive
same,Potency,[10],inactive
same,Potency,[7],inactive
c1ccc(C2CO2)cc1 (stereo not given),Potency,[9],inactive
same,Potency,[2],inactive
same,Potency,[3],inactive
same,Potency,[4],inactive
same,Potency,[10],inactive
same,Potency,[7],inactive
Clc1ccccc1-c1nnc(-c2ccccc2Cl)nn1,Potency,[2],inactive
same,Potency,[3],inactive
same,Potency,[4],inactive
same,Potency,[7],inactive
CCC[CH2][Sn]([Cl])([Cl])[CH2]CCC,Potency,[9],438 nM (active) and 17.2 nM (active)
same,Potency,[2],276 nM (active) and 17.2 nM (active)
same,Potency,[3],348 nM (active) and 17.2 nM (active)
same,Potency,[4],1.4 µM (active) and 389 nM (active)
same,Potency,[10],1.96 µM (active) and 2.73 µM (active)
same,Potency,[7],0.0344 µM (active)
CC(C)Nc1nc(Cl)nc(NC(C)C)n1,Potency,[9],inactive
same,Potency,[2],inactive
same,Potency,[3],inactive
same,Potency,[4],inactive
same,Potency,[7],inactive

# Source: PubChem BioAssay (Tox21)
